# Experimental data as given in PubChem BioAssay AID1851 (National Center for Advancing Translational Sciences (NCATS), 2009).
# Out of some 16,000 compounds screened, about 5,800 (36%) were called active. Another 23% or so got no clear call; they are omitted. Calls come from the whole dose curve; as a rule, active = well fitted curve in the direction sought with a large enough effect; inconclusive = small, poorly fitted or top-dose-only effect, or effect the other way; inactive = no such curve, though single readings can be large or run the other way. The list shows a part of the results.
# Target: Cytochrome P450 2C19 (Homo sapiens) (UniProt P33261)
# Sequence (P33261 whole entry, looked up): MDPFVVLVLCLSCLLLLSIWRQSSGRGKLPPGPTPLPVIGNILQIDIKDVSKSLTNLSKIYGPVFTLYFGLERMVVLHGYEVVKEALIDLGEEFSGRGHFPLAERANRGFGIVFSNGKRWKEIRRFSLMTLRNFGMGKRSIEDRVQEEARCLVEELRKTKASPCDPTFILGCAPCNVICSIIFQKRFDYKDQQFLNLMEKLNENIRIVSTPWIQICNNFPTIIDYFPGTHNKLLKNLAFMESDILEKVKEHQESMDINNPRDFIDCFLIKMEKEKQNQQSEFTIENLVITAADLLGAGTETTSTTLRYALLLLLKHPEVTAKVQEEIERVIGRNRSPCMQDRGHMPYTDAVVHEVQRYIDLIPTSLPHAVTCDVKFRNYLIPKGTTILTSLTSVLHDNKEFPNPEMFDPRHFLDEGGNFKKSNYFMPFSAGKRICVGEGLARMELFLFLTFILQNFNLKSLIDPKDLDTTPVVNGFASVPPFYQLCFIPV
# Assay: Cytochrome panel assay with activity outcomes
# Details: recombinant CYP, pro-luciferin dealkylation, luminescence, p450-cyp2c19; series mostly up to 57.1 µM; activity, negative = inhibition: at the top concentration
# % is set by controls: 0 for no effect and ±100 for the full control effect.
Structure (SMILES),AC50,"activity, negative = inhibition"
Cc1ccc(S(=O)(=O)N[C@H]2COC(=O)[C@@H](C)COC(=O)[C@H](C)NC(=O)C/C=C\[C@H]2C)cc1,–,9.82% [at 11.4 µM] (inactive)
O=C(NC1CCCc2ccccc21)c1ccc(=O)[nH]c1 (configuration not stated),–,-15.8% (inactive)
CCCOc1ccccc1C1CC(=O)NC(C)=C1C(=O)OCC(C)C (configuration not stated),1.41 µM (active),–
CN(C)/N=N\c1nc[nH]c1C(N)=O,–,30.5% [at 25.6 µM] (inactive)
C(=N\Nc1nc(Nc2ccccc2)nc(N2CCOCC2)n1)/c1c[nH]c2ccccc12,8.91 µM (active),–
CSc1ncnc2c1ncn2[C@@H]1O[C@@H](CO)[C@H](O)O[C@@H]1O,–,41% [at 11.4 µM] (inactive)
O=C(O)c1cc(=O)c2ccc(Cl)cc2[nH]1,–,14.6% (inactive)
S=C(NCc1ccco1)N1CCN(Cc2ccco2)CC1,15.8 µM (active),–
COc1cc(C(=O)Oc2ccccc2/C=N/NC(=O)c2ccc(C)cc2)cc(OC)c1OC,0.398 µM (active),–
Nc1ccccc1S[C@@H](C[N+](=O)[O-])c1ccc2c(c1)OCO2,1.58 µM (active),–
CS(=O)(=O)c1ccccc1-c1nc(-c2cc(C(F)(F)F)cc(C(F)(F)F)c2)no1,–,-26.9% (inactive)
Cc1cc(C)c(NC(=O)NC(=O)c2ccc(F)cc2)c(C)n1,–,-22.5% (inactive)
CN(C)c1ncc2nc(-c3ccc(Cl)cc3)c(=O)n(C)c2n1,–,-8.52% (inactive)
Cc1ccc(CNC(=O)CCc2c(C)nc3ncnn3c2C)cc1,–,-21.9% (inactive)
COc1ccc(COC(=O)N/N=C2/C[C@@H](O)[C@@H](O)[C@@H]3[C@@H]4C(=O)N(C(C)(C)C)C(=O)[C@H]4CC[C@@H]23)cc1,–,1.08% [at 11.4 µM] (inactive)
Clc1ccccc1-c1nc(-c2ccncc2)no1,0.0631 µM (active),–
Cc1noc(C)c1-c1cncnc1N(C)Cc1ccco1,2.51 µM (active),–
CNc1ncncc1-c1ccccc1OC,–,-6.59% (inactive)
CC1CCN(C(=S)c2ccc(O)cc2)CC1,3.55 µM (active),–
COCC(C)n1c(C)cc(C(=O)CSc2nnc(Nc3ccccc3F)s2)c1C (configuration not stated),2 µM (active),–
O=C(NC[C@@H](O)CO)c1c(I)c(C(=O)NC[C@@H](O)CO)c(I)c(N(CCO)C(=O)CO)c1I,–,8% [at 25.6 µM] (inactive)
CCNc1ncc2nc(-c3ccccc3)c(=O)n(Cc3ccc(F)cc3)c2n1,–,-39% (inactive)
C=CCNC(=S)Nc1ccc2nc(C)c(C)nc2c1,–,-19.7% (inactive)
O=C(Nc1cccc2ncccc12)c1cccc(F)c1,–,-10.5% (inactive)
CCN(CC)c1ccc(NC(=O)CN2CCN(c3ccccc3F)CC2)cc1,14.1 µM (active),–
CN(C)c1ncnc2c1ncn2CCn1cnc2c(N(C)C)ncnc21,–,27.8% [at 11.4 µM] (inactive)

Structure (SMILES),AC50,"activity, negative = inhibition"
CC(C)CCNC(=O)C12CN(Cc3ccccc3)CC1C(c1cccc([N+](=O)[O-])c1)=NO2 (configuration not stated),3.55 µM (active),–
CCN1CCC[C@@H](OC(=O)C(c2ccccc2)c2ccccc2)C1,–,-20.1% [at 25.6 µM] (inactive)
CC(C)OC(=O)CC12CN(C)CC(CC(=O)OC(C)C)(CN(C)C1)C2=O,–,-21.7% (inactive)
Oc1c(Br)cc(CN(Cc2cc(Br)c(O)c(Br)c2)C2CCCCC2)cc1Br,–,-5.38% [at 11.4 µM] (inactive)
Cc1cc(C(C)(C)C)cc(C)c1CC1=NCCN1,–,-32.4% [at 25.6 µM] (inactive)
O=C1OC2CC3CC1CC(O)(C3)C2 (configuration not stated),–,-19.6% (inactive)
COc1cccc(-c2nc(NCc3ccccc3)c3ccccc3n2)c1,3.98 µM (active),–
Nc1ccccc1Oc1ncc(C(F)(F)F)cc1Cl,7.94 µM (active),–
C#CCN1C(C)=C(C(=O)OC)[C@@H](c2cccc([N+](=O)[O-])c2)C(C(=O)OCC)=C1C,5.01 µM (active),–
CCOC(=O)COc1c(C=O)cc(Br)cc1OC,6.31 µM (active),–
O=C(O)C12CC3(C(=O)O)CC(C(=O)O)(CC(C(=O)O)(C1)C3=O)C2=O,–,-11.5% [at 11.4 µM] (inactive)
CCOC(=O)c1cc(C(=O)OCC)cc(-n2cc(O)c(C(=O)OCC)n2)c1,14.1 µM (active),–
COc1ccc(N2CCN(C(=N)/C(C(C)=O)=C(\C)O)CC2)cc1,–,-57.5% (inactive)
CCNc1ncc2ncc(=O)n(CCc3ccccc3)c2n1,0.631 µM (active),–
Nc1ncnc2c1nc(-c1ccccc1)n2[C@H]1O[C@@H](CO)[C@@H](O)[C@H]1O,–,-0.591% [at 11.4 µM] (inactive)
CCN(c1ccc(NC(=O)COC(=O)c2ccc3ccccc3n2)cc1)C(C)C,4.47 µM (active),–
Cc1cc(Br)cc(C)c1OCCCCN(C)C,–,-23.4% (inactive)
Clc1ccc(/C=N/Nc2nnc(-c3ncc[nH]3)c3ccccc23)cc1,11.2 µM (active),–
Cc1cccc(CNc2cc(-c3ccc(N(C)C)cc3)ncn2)c1,3.16 µM (active),–
COc1ccc(CCC(C)NC2C3CC4CC(C3)CC2C4)cc1 (configuration not stated),25.1 µM (active),–
Cc1c(C(=O)N2CCCCCC2)nnn1-c1nonc1N,7.94 µM (active),–
NC(=O)C1(N2CCCCC2)CCN(C(=S)Nc2ccc(Cl)cc2)CC1,3.16 µM (active),–
Nc1nnnn1/N=C\c1ccc(Cl)c([N+](=O)[O-])c1,0.2 µM (active),–
CCOC(=O)[C@]1(CC(=O)O)CCCC1=O,–,5.42% [at 11.4 µM] (inactive)
O=C(O)c1cc(N=Nc2ccc([N+](=O)[O-])cc2)ccc1O,–,-3.05% [at 11.4 µM] (inactive)
CN[C@@H]1[C@H](O[C@@H]2O[C@H](CO)[C@@H](N)[C@H](O)[C@@H]2O)O[C@H]2C[C@@H](N)[C@@H](O[C@H]3[C@@H](O)[C@H](O)[C@H](N)C[C@@H]3N)O[C@H]2[C@H]1O,–,-36.8% [at 25.6 µM] (inactive)
